Structures can show the parent of a compound that is named as a salt.
tested on: OCI-AML2; assay: cell viability relative to vehicle control; higher = less cytotoxic; details: 10 µM; SRSF2 genotype: P95H/wt
Procedure, shortened: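 Mutant clones made by CRISPR editing and their isogenic wild-type counterparts, from four leukaemia lines, were exposed to a single 10 µM dose of each library compound for 48 h. The supernatant was then removed and CellTiter-Glo luminescence was read. Viability was reported as percent of the on-plate vehicle control.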

| SMILES | cell viability |
| --- | --- |
| CCOC(=O)Nc1ccc(NCc2ccc(F)cc2)cc1N [Retigabine 2HCl] | 96.5% |
| Cn1c(COP(=O)(NCCBr)NCCBr)cnc1[N+](=O)[O-] | 29.4% |
| NC(=O)CN1CCCC1=O [Piracetam] | 103% |
| CC(C)c1ccc2c(c1O)CC[C@H]1C3=C(CC[C@]21C)C(=O)OC3 [Triptophenolide] | 49% |
| C#C[C@]1(O)C=C[C@H]2[C@@H]3CCC4=CC(=O)CC[C@@H]4[C@H]3CC[C@@]21CC [Gestodene] | 99% |
| Cc1cccc(Cc2c[nH]cn2)c1C [Detomidine HCl] | 110% |
| CCCN1C[C@H](CSC)C[C@@H]2c3cccc4[nH]cc(c34)C[C@H]21 [Pergolide mesylate] | 84% |
| O=c1ccc2ccc3occc3c2o1 [Isopsoralen] | 103% |
| CNCC(O)c1ccc(O)cc1 (stereo not given) [Synephrine (Oxedrine)] | 98.4% |
| CCO[C@H]1O[C@@H]2O[C@@]3(C)CC[C@H]4[C@H](C)CC[C@@H]([C@H]1C)[C@@]24OO3 [Arteether] | 55.5% |
| C[C@](O)(COc1ccc(C#N)cc1)C(=O)Nc1ccc(C#N)c(C(F)(F)F)c1 | 99.4% |
| CCN(CC)CCOC(=O)C(O)(c1ccccc1)c1ccccc1 [Benactyzine hydrochloride] | 89.8% |
| C[N+]1(C)CCCC(OC(=O)C(O)(c2ccccc2)c2ccccc2)C1 (stereo not given) [mepenzolate bromide] | 101% |
| Cc1ccccc1-n1c(Cn2ncc3c(N)ncnc32)nc2cccc(C)c2c1=O | 81.5% |
| C=CC[C@]1(O)CC[C@H]2[C@@H]3CCC4=CC(=O)CCC4=C3C=C[C@@]21C [Altrenogest] | 109% |
| CN1C2CCC1CC(O)C2 (stereo not given) [Tropine] | 94.5% |
| Cc1ccccc1-n1c(CF)nc2ccc(N)cc2c1=O [Afloqualone] | 110% |
| CNCC(=O)c1ccc(O)c(O)c1 [Adrenalone HCl] | 90.5% |

| SMILES | cell viability |
| --- | --- |
| CC(=O)O[C@H]1C(=O)[C@@]2(C)[C@H]([C@H](OC(=O)c3ccccc3)[C@]3(O)C[C@H](O)C(C)=C1C3(C)C)[C@]1(OC(C)=O)CO[C@@H]1C[C@@H]2O | 104% |
| Nc1ncnc2c1ccn2[C@@H]1O[C@H]([C@H](O)c2ccccc2)[C@@H](O)[C@H]1O | 79% |
| CN1CCCCC1Cn1cc(C(=O)c2cc([N+](=O)[O-])ccc2I)c2ccccc21 (stereo not given) | 76.2% |
| CC(=O)Nc1ccc(Cc2ccc(NC(C)=O)cc2)cc1 | 104% |
| NC(=O)CN1CC(c2ccccc2)CC1=O (stereo not given) [Phenylpiracetam] | 101% |
| CC(C)c1ccc(CO)cc1 [4-Isopropylbenzyl Alcohol] | 87.7% |
| O=C(c1ccccc1O)c1[nH]c(Cl)c(Cl)c1-n1c(C(=O)c2ccccc2O)cc(Cl)c1Cl [Marinopyrrole A (Maritoclax)] | 4.26% |
| CCN1CCN(C(=O)Cc2ccc(Nc3ncc(F)c(Nc4ccc(C(=O)Nc5ccccc5Cl)cc4)n3)cc2)CC1 [Aurora A Inhibitor I] | 4.67% |
| C=C[C@H]1CN2CC[C@H]1C[C@H]2[C@H](O)c1ccnc2ccccc12 [Cinchonidine] | 95.2% |
| O=c1ccc2cc(O[C@@H]3O[C@H](CO)[C@@H](O)[C@H](O)[C@H]3O)c(O)cc2o1 [Aesculin (Esculin)] | 95.1% |
| C[N+](C)(C)CCCCCCCCCC[N+](C)(C)C [Decamethonium Bromide] | 120% |
| CC[C@H]1CN2CC[C@H]1C[C@H]2[C@H](O)c1ccnc2ccc(OC)cc12 [Hydroquinine] | 100% |
| O=C(O)CCCCCCCCCO [10-Hydroxydecanoic acid] | 99.4% |
| COC1=CC23CCN(C)C(Cc4ccc(OC)c(O)c42)C3=CC1=O (stereo not given) [Sinoacutine] | 101% |
| COc1ccc(C(=O)N2CCCC2=O)cc1 [Aniracetam] | 118% |
| CC(C)=CCCC(C)(O)C1CCC2(C)C1C(O)CC1C3(C)CCC(OC4OC(CO)C(O)C(O)C4O)C(C)(C)C3CCC12C [(20R)Ginsenoside Rh2] | 98.5% |
| c1cc2c(cc1[C@H]1OC[C@H]3[C@@H]1CO[C@H]3c1ccc3c(c1)OCO3)OCO2 [Asarinin] | 89.1% |

From the supplement of paper PMC10981050
